# High-throughput results: PubChem BioAssay, Johns Hopkins Ion Channel Center
# KCNQ2 pot = potentiators of rat KCNQ2 potassium channel. CHO-K1 KCNQ2, FluxOR thallium flux fluorescence; stronger effect = higher value. B-score at 10 µM. 310,000 tested, 0.54% active. AID 2239, 2010;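 active means fluorescence ratio B-score at least 3 SD of library B-scores, with initial fluorescence B-score within 3 of them, cut at about 5.3 in these data; same plate scores as AID 2156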;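 further: B-score of peak minus minimum over baseline fluorescence ratio after K+ and Tl+ stimulus; positive B-score means potentiation of KCNQ2 with more thallium influx and brighter signal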
# Target sequence (O88943 whole entry, looked up): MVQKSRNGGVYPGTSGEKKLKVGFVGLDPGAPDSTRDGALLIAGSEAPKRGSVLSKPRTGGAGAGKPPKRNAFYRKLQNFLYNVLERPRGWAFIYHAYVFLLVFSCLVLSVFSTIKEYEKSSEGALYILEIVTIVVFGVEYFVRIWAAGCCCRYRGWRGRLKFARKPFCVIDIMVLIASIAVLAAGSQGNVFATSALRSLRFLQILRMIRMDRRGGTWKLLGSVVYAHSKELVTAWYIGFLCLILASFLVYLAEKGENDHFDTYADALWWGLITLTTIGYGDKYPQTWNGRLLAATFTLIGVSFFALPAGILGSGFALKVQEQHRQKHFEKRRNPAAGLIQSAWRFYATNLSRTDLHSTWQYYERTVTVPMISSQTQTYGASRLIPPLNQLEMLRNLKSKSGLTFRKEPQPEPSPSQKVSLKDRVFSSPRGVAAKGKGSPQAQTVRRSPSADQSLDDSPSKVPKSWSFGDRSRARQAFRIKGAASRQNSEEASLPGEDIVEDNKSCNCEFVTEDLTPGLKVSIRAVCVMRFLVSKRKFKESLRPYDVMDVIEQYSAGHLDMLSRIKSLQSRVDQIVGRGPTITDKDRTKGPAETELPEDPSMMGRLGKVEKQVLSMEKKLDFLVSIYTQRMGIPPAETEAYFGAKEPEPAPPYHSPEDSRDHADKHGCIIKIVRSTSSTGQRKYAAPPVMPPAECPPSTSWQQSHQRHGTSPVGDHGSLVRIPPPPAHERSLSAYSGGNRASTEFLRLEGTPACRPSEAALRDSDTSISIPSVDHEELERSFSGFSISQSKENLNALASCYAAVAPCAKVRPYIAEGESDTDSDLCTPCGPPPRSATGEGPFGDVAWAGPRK
# KCNQ2 block = rat KCNQ2 potassium channel inhibitors, primary screen, cell-based, CHO-K1, FluxOR thallium flux, B-score; Potassium voltage-gated channel subfamily KQT member 2 (Rattus norvegicus), O88943; 20 min; stronger effect = lower value; B-score at 10 µM; 310,000 tested, 1.1% active; AID 2156, 2009;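 active means fluorescence ratio B-score at most minus 3 library SDs, with starting brightness B-score within 2 library SDs, cut at about -5.5 in these data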
# * = called active by the depositor; i = inactive; . = not tested or not shown. Rows were chosen to be rich in hits. Some 1.6% of all compounds tested hit in one or more screens of this group.
SMILES,KCNQ2 pot,KCNQ2 block
CC(C)/C=N/Nc1nc(-c2ccc(Br)cc2)cs1,.,i
COc1ccc(OCCOCCOc2ccc(C)cc2[N+](=O)[O-])cc1,.,i
Cc1ccc2c(Cl)c(C(=O)Nc3cccnc3)sc2c1,0.2,i
CC(=O)N1c2ccc(S(=O)(=O)N3CCCC(C(=O)NCc4ccccc4Cl)C3)cc2CC1C (stereo not drawn),-6.2,-6.2*
CCOC(=O)C1=C(C)N(c2ccccc2)C(=O)/C1=C\c1ccco1,-6,-6*
c1ccc(-c2n[nH]c3c2CCC3)cc1,.,i
O=C1c2ccccc2C(O)N1Cc1ccco1 (stereo not drawn),2.2,i
CNC(=S)N/N=C/c1cc(Br)cc(Br)c1O,7*,i
COCCn1c(-c2ccco2)csc1=Nc1cccnc1,.,i
CCOC(=O)c1c(-c2ccccc2)oc2ccc(OCC(O)CNCCN(C)C)cc12 (stereo not drawn),-6.7,-6.7*
CCCc1c(-c2ccc(O)cc2)nn(-c2ccc(O)cc2)c1-c1ccc(O)cc1,-6.6,-6.6*
O=C(CS(=O)(=O)c1cn(CC(=O)N2CCCC2)c2ccccc12)Nc1ccccc1F,.,i
O=C(NC(=S)N1CCN(c2ccccc2)CC1)c1ccc(S(=O)(=O)N2CCOCC2)cc1,.,i
O=C(CSc1nc(N2CCCCC2)nc(N2CCCCC2)n1)N1CCN(c2ccccc2)CC1,19*,i
CC1(C)CC2CC(C)(CN2C(=S)Nc2ccccc2)C1 (stereo not drawn),.,i
CCN(CC)c1ccc(/C=N/NC(=O)Nc2nonc2N)cc1,0.26,i
Cc1ccc(-n2ccc(=O)c(C(=O)Nc3ccc(S(=O)(=O)Nc4onc(C)c4C)cc3)n2)cc1,0.35,i
Cc1cc(OCCCCOc2ccc(S(N)(=O)=O)c(C)c2)ccc1S(N)(=O)=O,.,i
Cc1cc(C)n(C(C[N+](=O)[O-])c2ccc(Cl)cc2)n1 (stereo not drawn),-10,-10*
O=C(N/N=C\c1ccco1)Nc1cccc(Cl)c1,6*,i
Cc1ccc2c(c1)c1c3n2CCN(C(=O)CN2CCN(C)CC2)C3CCC1 (stereo not drawn),.,i
CCc1nc(SCC(=O)N2CCOCC2)c2c(=O)n(C)c(=O)n(C)c2n1,2,i
Cc1cc(OCc2cc(C(=O)N(C)CCOc3ccccc3)no2)cc(C)c1Cl,-5.7,-5.7*
COC(=O)c1ccc(NC(=O)CSC2=Nc3ccccc3C3CC=NN23)cc1 (stereo not drawn),.,i
CC1CN(C(C)C)C(C)CC1OC(=O)c1ccccc1 (stereo not drawn),.,i
SMILES,KCNQ2 pot,KCNQ2 block
CC(C)(C)NC(=O)c1ccccc1NC(=O)C1CC(=O)N(C2CCCCC2)C1 (stereo not drawn),.,i
CCn1nc(NC(=O)Cc2ccc(OC)cc2)c2cc3cc(C)ccc3nc21,0.66,i
COc1ccc([N+](=O)[O-])cc1NC(=O)CSCc1ccc(Br)cc1,5.5*,i
Oc1c(Cl)cc(Cl)cc1CNc1nc2ccccc2[nH]1,-6.2,-6.2*
CCN(CC)C(=O)C1(P(=O)(c2ccccc2)c2ccccc2)CCC1,.,i
O=C1N(c2ccccc2)c2ccccc2C1(Cc1ccncc1)Cc1ccncc1,-5.6,-5.6*
Cc1ccccc1COn1nnc2ccc(S(=O)(=O)N3CCOCC3)cc21,-6.7,-6.7*
COC(=O)C1CCCN1C(=O)COc1ccc(Cl)cc1Br (stereo not drawn),15*,i
Cc1ccc(NC(=O)C(c2ccccc2)C2CCCC2)cc1 (stereo not drawn),.,i
CCOc1ccccc1-c1ccc(C(=O)NCc2ccccc2)o1,-5.8,-5.8*
COc1ccccc1C(=O)Nn1c(C2CCC2)nc2ccccc2c1=O,.,i
COc1cc(-c2csc(N3CCOCC3)n2)cc(OC)c1OC,0.33,i
Cc1ccc(C)c(NC(=S)/C(=C(\[O-])c2ccc(Cl)s2)[n+]2ccccc2)c1,0.75,i
CCOC(=O)c1cc2c(=O)n3ccccc3nc2n(CCOC)c1=NC(=O)C(C)(C)C,9.7*,i
CCOC(=O)c1cnc2c(OC)cccc2c1N1CCN(c2ccc(OC)cc2)CC1,.,i
COc1cccc(OCC(O)CN(CCO)Cc2ccccc2)c1 (stereo not drawn),.,i
CCC1=NN(C(=O)c2ccc(Cl)cc2)C(O)(c2ccc(C)cc2)C1 (stereo not drawn),2.1,i
Cc1c(C)n(Cc2ccccc2)c2ncnc(Cl)c12,0.11,i
COc1ccc(C(C)=O)cc1CSc1nc2ccccc2c(=O)n1-c1cccc(C)c1,-6.7,-6.7*
COc1ccccc1N1CCN(/N=C/c2cccc(OC)c2O)CC1,.,i
NC(=O)N/N=C/C=C/c1ccc(F)cc1,0.52,i
COc1ccc2c(c1)Sc1ccccc1N2CCN(C)C,.,i
COc1ccccc1CNC(=O)COC(=O)c1nc(Cl)ccc1Cl,1.1,i
O=C(NCC(=O)N(c1ccc(F)cc1)C(C(=O)NC1CCCCC1)c1ccncc1)c1ccco1 (stereo not drawn),0.33,i
COc1ccc(/C=N/NC(=O)c2ccc[nH]2)cc1,-6.1,-6.1*
SMILES,KCNQ2 pot,KCNQ2 block
CNC(=S)SCCOc1ccccc1C,.,i
Cc1c(C(=O)NCc2ccccc2)c(-c2ccccc2)nn1-c1ccccc1,-5.6,-5.6*
CC(=O)N1N=C(c2ccco2)CC1c1ccc(Cl)o1 (stereo not drawn),1,i
COc1ccc(/C=N/NC(=O)c2ccccc2OCc2ccccc2)c(OC)c1,-6.8,-6.8*
Cc1ccc2oc(C(=O)N(Cc3ccc(N(C)C)cc3)CC3CCCO3)c(C)c2c1 (stereo not drawn),.,i
Cc1cc(C)c(S(=O)(=O)N2CCN(C(=O)C(C)Cn3cncn3)CC2)c(C)c1 (stereo not drawn),0.26,i
COc1ccc(OC)c(-c2cc(C(=O)N3CCCc4ccccc43)no2)c1,.,i
Cc1scc(-c2n[nH]c(=S)n2C(C)c2ccccc2)c1C (stereo not drawn),.,i
Cc1ccsc1/C=C1/SC(N2CCOCC2)=NC1=O,0.11,i
O=C(CCC(=O)N1CCOc2ccc(Cl)cc21)NCCCN1CCN(Cc2ccccc2)CC1,0.7,i
OC1(c2ccc(Br)cc2)CN(c2ccccc2)C2=[N+]1CCS2 (stereo not drawn),-6,-6*
CCOC(=O)c1c(NC(=O)c2cc3n(n2)C(C(F)(F)F)CC(c2cccs2)N3)sc(C)c1C (stereo not drawn),1.5,i
O=C(C[n+]1cc[nH]c1)c1ccc(Cl)cc1,1.1,i
N#CCC(=O)Nc1ccc(C(=O)NCc2cccc(Cl)c2)cc1,0.62,i
O=C(O)c1cc(-c2ccc(-c3c(-c4ccc5c(c4)OCO5)noc3-c3ccsc3)cc2)nc2ccccc12,.,i
Nc1ccc(C(=O)N2CCN(S(=O)(=O)c3ccc(Br)cc3)CC2)cc1[N+](=O)[O-],.,i
CC(C)(C)c1ccc(NC(=O)CNC2CCCc3ccccc32)cc1 (stereo not drawn),-6.9,-6.9*
Cc1ccc(OCc2nnc(SCC(=O)C(C)(C)C)n2Cc2ccco2)cc1,-7,-7*
Cc1ccc(C)c(NC(=O)CSc2nnc(CSc3nc(C)cc(C)n3)n2Cc2ccco2)c1,.,i
CC1CCN(S(=O)(=O)c2cc(F)ccc2CN2C(=O)c3cccnc3C2=O)CC1,0.01,i
